Data reported in PubChem BioAssay (EPA / NIEHS).
Records with an inconclusive call do not appear. Calls of active or inactive are those of the source. The calls were made as follows: active = hit-call score of the fitted dose curve at least 0.9, where 1 is the maximum; inconclusive = response in the unintended direction; inactive = score below 0.9.

These compounds were tested against Oxysterols receptor LXR-beta (Homo sapiens) (UniProt P55055) (assay: ATG_LXRb_TRANS: Attagene TRANS-FACTORIAL HepG2 Assay for human Liver X Receptor beta (LXRb) (AID 2282981)). Conditions: HepG2 Attagene TRANS GAL4-LXRb reporter, mRNA.
Procedure: ATG_TRANS is a cell-based, multiplexed-readout assay that uses HepG2, a human liver cell line, with measurements taken at 24 hours after chemical dosing in a 24-well plate.ATG_LXRb_TRANS is one of 30 assay component(s) measured or calculated from the ATG_TRANS assay. It is designed to make measurements of mRNA induction, a form of inducible reporter, as detected with fluorescence intensity signals by Reverse transcription polymerase chain reaction (RT-PCR) and Capillary electrophoresis technology.Data from the assay component ATG_LXRb_TRANS was analyzed into 1 assay endpoint. This assay endpoint, ATG_LXRb_TRANS, was analyzed in the positive analysis fitting direction relative to DMSO as the negative control and baseline of activity. Using a type of inducible reporter, measures of mRNA for gain-of-signal activity can be used to understand the reporter gene at the transcription factor-level as they relate to the gene NR1H2. Furthermore, this assay endpoint can be referred to as a primary readout, because this assay has produced multiple assay endpoints where this one serves a reporter gene function. To generalize the intended target to other relatable targets, this assay endpoint is annotated to the nuclear receptor intended target family, where the subfamily is non-steroidal.
Human liver HepG2 cells are transiently transfected with multiple reporter transcription units (MRTUs) in 6-well plates using FuGene 6 reagent (Roche; 3 ml FuGene/1 mg DNA). The MRTU constructs are regulated by a cis-regulating element (promoter). […] A major difference between the CIS and TRANS system is that in CIS activities of endogenous TFs are measured, whereas the TRANS assay evaluates changes in activities of exogenous, chimeric NR-Gal4 proteins. […] At the end of 24 hour incubation, total RNA was isolated using TriZol reagent (Invitrogen). The isolated RNA is then reverse-transcribed using oligo(dT) primer and Mo-MLV reverse transcriptase (Invitrogen) with DNAse I (Ambion) treatment for 30 min. The one-tenth of the produced cDNA was amplified by PCR using Taq DNA polymerase (Invitrogen) and two reporter sequence-specific primers. The PCR products were fluorescently labeled by primer extension with 6-arboxyfluorescein (6-FAM) 5'-labeled reporter sequence-specific primer (2 min at 95 C, 20 s at 68 C and 10 min at 72 C) and these products were digested with 5U of HpaI (New England Biolabs) for 2h at 37 C. The fragments were purified using Qiaquick PCR columns (Qiagen), analyzed on an ABI 3130xL genetic analyzer (Applied Biosystems) with peak positions identified by using a set of X-rhodamine (ROX)-labeled MapMarker1000 molecular weight standards (BioVentures). The raw capillary electrophoresis data was processed using Attagraph software (Attagene).

Chain of Oxysterols receptor LXR-beta (Homo sapiens) (P55055 whole entry, looked up, the tested form may be a part): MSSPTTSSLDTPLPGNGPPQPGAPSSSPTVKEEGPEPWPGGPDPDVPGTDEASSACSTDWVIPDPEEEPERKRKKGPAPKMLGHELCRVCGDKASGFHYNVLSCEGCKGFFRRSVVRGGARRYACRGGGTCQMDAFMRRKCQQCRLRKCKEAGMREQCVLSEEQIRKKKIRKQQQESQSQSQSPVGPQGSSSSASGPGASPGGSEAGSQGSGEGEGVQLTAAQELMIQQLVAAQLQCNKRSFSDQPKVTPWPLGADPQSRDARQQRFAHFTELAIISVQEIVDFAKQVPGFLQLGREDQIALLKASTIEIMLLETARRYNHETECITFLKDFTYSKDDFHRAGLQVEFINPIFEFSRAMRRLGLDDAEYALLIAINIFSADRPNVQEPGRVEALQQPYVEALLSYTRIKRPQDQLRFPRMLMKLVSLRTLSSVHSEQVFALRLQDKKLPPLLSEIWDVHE

Structure (SMILES)	outcome	AC50
CC(C)(C)C(O)/C(=C\c1ccc(Cl)cc1Cl)n1cncn1 (stereo not given)	inactive	–
O=S1OCC2C(CO1)C1(Cl)C(Cl)=C(Cl)C2(Cl)C1(Cl)Cl (stereo not given)	inactive	–
CCC(C)(NC(=O)c1cc(Cl)c(C)c(Cl)c1)C(=O)CCl (stereo not given)	inactive	–
CCCN(CCOc1c(Cl)cc(Cl)cc1Cl)C(=O)n1ccnc1	inactive	–
OCCOc1ccccc1	inactive	–
CC1(C)C(C=C(Cl)Cl)C1C(=O)OC(C#N)c1ccc(F)c(Oc2ccccc2)c1 (stereo not given)	inactive	–
Cc1[nH]c(=O)n(C(C)(C)C)c(=O)c1Cl	inactive	–
CC(C)(C)C(O)C(Oc1ccc(Cl)cc1)n1cncn1 (stereo not given)	inactive	–
COc1cc(OC)nc(NC(=O)NS(=O)(=O)c2cc(NC=O)ccc2C(=O)N(C)C)n1	inactive	–
CNC(=O)CSP(=S)(OC)OC	inactive	–
O=C1c2ccccc2C(=O)N1SC(Cl)(Cl)Cl	inactive	–
O=C(O)CCCOc1ccc(Cl)cc1Cl	inactive	–
N#Cc1c(Cl)c(Cl)c(Cl)c(C#N)c1Cl	inactive	–
CCCN(CCC)c1c([N+](=O)[O-])cc(C(F)(F)F)cc1[N+](=O)[O-]	inactive	–
CC(C)OC(=O)Nc1cccc(Cl)c1	inactive	–
COC(=O)c1ccccc1S(=O)(=O)NC(=O)N(C)c1nc(C)nc(OC)n1	inactive	–
O=[N+]([O-])c1c(Cl)c(Cl)c(Cl)c(Cl)c1Cl	inactive	–
COP(=O)(OC)OC=C(Cl)Cl	inactive	–
CC(C)N(C(=O)COc1nnc(C(F)(F)F)s1)c1ccc(F)cc1	inactive	–
COP(=S)(OC)Oc1ccc(SC)c(C)c1	–	39.3 µM (active)

Structure (SMILES)	outcome	AC50
ClC1C(Cl)C(Cl)C(Cl)C(Cl)C1Cl (stereo not given)	inactive	–
CNC(=O)Oc1ccccc1OC(C)C	inactive	–
Clc1ccccc1-c1nnc(-c2ccccc2Cl)nn1	inactive	–
CCC(C)(C)C(=O)OC1=C(c2ccc(Cl)cc2Cl)C(=O)OC12CCCCC2	inactive	–
CCOc1nc(NC)nc(NC(=O)NS(=O)(=O)c2ccccc2C(=O)OC)n1	inactive	–
CC[C@H](C)[C@H]1O[C@]2(C=C[C@@H]1C)C[C@@H]1C[C@@H](C/C=C(\C)[C@@H](O[C@H]3C[C@H](OC)[C@@H](O[C@H]4C[C@H](OC)[C@@H](O)[C@H](C)O4)[C@H](C)O3)[C@@H](C)/C=C/C=C3\CO[C@@H]4[C@H](O)C(C)=C[C@@H](C(=O)O1)[C@]34O)O2 (tested in a mixture with another compound)	inactive	–
Oc1ccc(Cl)cc1Cc1ccccc1	inactive	–
O=[N+]([O-])/N=C1\NCCN1Cc1ccc(Cl)nc1	inactive	–
CCN(CC)C(=O)SCc1ccc(Cl)cc1	inactive	–
CCS(=O)(=O)c1cccnc1S(=O)(=O)NC(=O)Nc1nc(OC)cc(OC)n1	inactive	–
COC(=O)c1ccccc1S(=O)(=O)NC(=O)Nc1nc(C)nc(OC)n1	inactive	–
O=C(Nc1ccccc1)Nc1cnns1	inactive	–
CCOCN(C(=O)CCl)c1c(C)cccc1CC	inactive	–
CN1CSC(=S)N(C)C1	inactive	–
O=C(NC(=O)c1c(F)cccc1F)Nc1ccc(OC(F)(F)C(F)OC(F)(F)F)c(Cl)c1 (stereo not given)	inactive	–
CNC(=O)/C=C(\C)OP(=O)(OC)OC	inactive	–
N#CN	inactive	–
CNC(=O)Oc1cccc(N=CN(C)C)c1	inactive	–
COC(=O)c1ccccc1CS(=O)(=O)NC(=O)Nc1nc(OC)cc(OC)n1	inactive	–
